# Sm TGR block: S. mansoni TGR enzyme inhibition. actives 3% (n = 360,000). purified TGR, DTNB reduction, TNB absorbance 405 nm. Q962Y6. Potency, µM (titrated, usually from 114 µM), for the others: at the top dose activity change, negative = inhibition, most hits filed as inhibitors; also: potency is read from the fitted curve at half-maximal effect; nearly all actives have a fitted effect of over 60% in size
#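 Kinetic colorimetric format: TGR-catalysed, NADPH-driven DTNB reduction monitored via TNB absorbance. Enzyme dispensed at 20 nM; compound exposure 15 min at room temperature before reaction start.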
# FMDV antiviral: blocks foot and mouth disease virus; FMDV antiviral cell-based qHTS; AID 1159524; actives 1.2% (n = 410,000); Potency, µM (titrated, usually from 57.9 µM), without a hit: at the top dose activity change, negative = inhibition, most hits filed as inhibitors; calls by dose curve; tested in HEK293T cells; also: read-out not given here; potency is read from the fitted curve at half-maximal effect; nearly all actives have a fitted effect of over 45% in size
# VACV Venus inh: vaccinia inhibition (Venus reporter); Potency, µM (highest dose often 36.5 µM), for inactives: at the highest dose activity change, negative = inhibition, actives largely listed as inhibitors; Vaccinia virus Venus reporter expression, fluorescence; actives 0.46% (n = 330,000); calls by dose curve; tested in A549 cells; also: potency is read from the fitted curve at half-maximal effect; nearly all actives have a fitted effect of over 30% in size
# HCV inhibitor: inhibitors of hepatitis C virus infection. Huh7.5.1 HCVcc-Cre infection, luciferase reporter, 44 h. AID 651820. actives 3.4% (n = 340,000). Potency, µM (highest dose often 41.8 µM), inactives show at the highest dose activity change, negative = inhibition, actives largely listed as inhibitors; also: potency is read from the fitted curve at half-maximal effect
#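 HCVcc-Cre virus at an moi near 0.5 was added right after compound to cells cultured 4 h from seeding (1,000 cells/well). Luciferase activity was determined 44 h later, 15 min after substrate addition at RT.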
# HCMV antiviral: blocks human cytomegalovirus replication | AID 1259415 | activity change, negative = inhibition, % at 57.5 µM | actives 4.5% (n = 410,000) | HFF cells, HCMV-luciferase reporter, 72 h; stronger effect = lower value; in the data active = activity change below about -60%; inconclusive = no clear call, values can overlap the other calls; inactive = above about -39%
#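 Compounds were evaluated in HFFs infected with an HCMV luciferase reporter virus (MOI 1 PFU/cell). Luciferase in lysates collected 72 h post infection served as the replication measure.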
# Vaccinia mCherry: vaccinia inhibition (mCherry reporter). Vaccinia virus mCherry reporter infection, fluorescence. actives 0.63% (n = 310,000). Potency, µM (doses to about 36.5 µM), without a hit: top-dose activity change, negative = inhibition, hits mostly inhibitors; calls by dose curve; tested in A549 cells; also: potency is read from the fitted curve at half-maximal effect; nearly all actives have a fitted effect of over 35% in size
# Numbers without * were called inactive; i = inactive; ? = inconclusive; · = no result given; + = active, no number; ! = not active in a repeat; [ ] = dose if it differs, or a comment. Most compounds without a hit are left out; they make up all but 9.3% or so of the library. Unless noted, calls follow the shape of the dose curve; as a rule, active = well fitted curve in the direction sought with a large enough effect; inconclusive = small, poorly fitted or top-dose-only effect, or another doubt; inactive = no such curve, though single readings can be large; an effect the other way counts as inactive or inconclusive. % is scaled to controls: 0 for no effect and ±100 for the full control effect.
SMILES,Sm TGR block,FMDV antiviral,VACV Venus inh,HCV inhibitor,HCMV antiviral,Vaccinia mCherry
c1ccc(-c2nc(-c3ccco3)n3ccccc23)cc1,11.2µM*,?,4.7%,?,37.0,-15.5%
O=C(CN1CCOCC1)Nc1ccc(Oc2ccccc2)cc1,0.0%,19.8%,·,-6.4%,13.2,·
COc1cccc(N2CCN(C(=O)c3ccc4c(Cl)c5c(nc4c3)CCCC5)CC2)c1,-0.7%,?,7.1%,·,-75.5*,1.6%
Cc1cccc(NC(=O)CN2C(=O)S/C(=C\c3cc(C)n(C)c3C)C2=O)c1,?,-19.0%,-15.2%,?,-62.5*,?
COc1ccc(-c2sc3ccccc3c2-c2ccc(OCCN(C)C)cc2)cc1,·,?,?,?,8.5,?
COc1cccc(NC2=C(Cl)C(=O)OC2OC(=O)c2ccco2)c1 (stereo unspecified),7.94µM*,-28.2%,1.2%,14.6%,-7.2,i
CCCN(C(=O)c1cc2c(s1)-c1ccccc1SC2)c1ccccc1F,-2.0%,-19.5%,-12.0%,·,-68.3*,-11.1%
CCn1cc(C(=O)NCc2cccc(C(F)(F)F)c2)c(=O)c2ccc(C)nc21,-12.7%,-24.7%,·,9.4%,-69.4*,·
COc1ccc(S(=O)(=O)N2CCCCCC2)cc1N(C)S(=O)(=O)c1ccccc1,5.1%,-9.1%,-16.2%,?,?,-27.5%
Cc1cc(-c2ccc(S(=O)(=O)N(C)c3ccc(C)c(C)c3)s2)on1,4.3%,?,·,11.2µM*,-4.4,·
COC(=O)CCCC1=CC2=C(c3ccccc3)C(=O)C(C)(OC(=O)C3CCCC3)C(=O)C2=CN1Cc1ccc2c(c1)OCO2 (stereo unspecified),17.8µM*,-6.2%,-16.9%,4.2%,-69.6*,-25.7%
COc1ccc(Cc2c3cc(OC)c(OC)cc3cc[n+]2C)cc1OC,12.6µM*,-10.2%,-6.6%,-9.3%,·,i
O=C(CCCN1C(=O)c2cccc3cccc(c23)C1=O)NCc1ccco1,0.0%,17.6%,-3.5%,-16.8%,-88.9*,-26.0%
COc1ccc(N2C(=O)[C@@H]3[C@H](C2=O)[C@H](C(=O)c2ccc(OC(C)=O)cc2)N2N=CC=C[C@@H]32)cc1,?,·,·,-6.6%,·,·
CCC1=Nc2cc(C(=O)NCCCOC)ccc2Sc2ccccc21,0.0%,-2.4%,?,?,-75.9*,-29.8%
COc1ccc(NC(=O)C2Cc3c(-c4ccccc4Oc4ccccc4)ccnc3O2)cn1 (stereo unspecified),·,-25.3%,-11.1%,·,-29.3,-21.6%
COc1ccc(-c2cc(=O)oc3c(O)c(O)ccc23)cc1,-18.6%,0.0%,?,-9.5%,78.4,11.2µM*
Cc1cccc(NC(=O)CSc2nc3ccccc3c3nc(CCc4c(C)n[nH]c4C)nn23)c1,-0.6%,?,-15.6%,25.1µM*,-81.7*!,-29.3%
COc1cc2sc3cc(NCc4ccc(C)o4)ccc3c(=O)c2cc1OC,·,37.2%,-15.6%,3.55µM*,210.4,?
COc1ccc(CCN2CCCC(CN(C)Cc3cc(Cl)c(O)c(OC)c3)C2)cc1 (stereo unspecified),50.1µM*,9.9%,·,?,22.7,·
Cc1nc2cccnc2n1-c1cccc(C(=O)NCCc2ccc(Cl)cc2)c1,-2.0%,?,-21.1%,·,?,-23.1%
CCOC(=O)c1c(C)oc2c1c1c(c3ccccc32)OCN(Cc2cccnc2)C1,0.355µM*,-10.1%,-1.2%,6.31µM*,·,-19.6%
NS(=O)(=O)c1ccc(N=Nc2c(-c3ccccc3)[nH]n(-c3nc(-c4ccccc4)cs3)c2=O)cc1,3.4%,-20.0%,-17.9%,6.31µM*,-36.8,i
CCN(CC)S(=O)(=O)c1cccc(NC(=O)c2ccc(-n3nc(C)cc3C)cc2)c1,3.1%,20µM*,?,2.51µM*,-82.5*,?
CCOC(=O)N1CCC(Nc2ncnc3c2cnn3-c2ccc(C)cc2C)CC1,-0.7%,?,?,7.08µM*,-92.7*,?
SMILES,Sm TGR block,FMDV antiviral,VACV Venus inh,HCV inhibitor,HCMV antiviral,Vaccinia mCherry
COC(=O)CSc1nnc(CNc2nc(-c3ccccc3)cs2)n1C,-5.6%,-18.3%,-6.2%,-0.6%,-0.8,-8.8%
CC(=O)c1ccc(OCc2ncc(C(F)(F)F)cc2Cl)cc1,0.0%,44.7%,-1.5%,1.4%,14.6,-21.0%
Cc1ccc(S(=O)(=O)N(C)c2c(C)ccc(S(=O)(=O)N3CCN(C=O)CC3)c2C)cc1,-3.4%,-4.4%,-16.1%,-6.2%,-89.9*,-4.6%
CC(NC(=O)CS(=O)(=O)c1ccccc1)c1ccccc1 (stereo unspecified),1.3%,-17.5%,·,20.7%,-11.3,·
CC(C)Oc1cc(F)ccc1-c1cc(C(=O)NCc2ccccn2)[nH]n1,·,-23.2%,-5.3%,·,-76.2*,0.0%
CSc1ccc(CN(C)C(=O)CCNS(=O)(=O)c2ccc(C)c(C)c2)cc1,1.4%,-14.9%,-22.6%,-26.6%,-26.4,-9.6%
COc1cccc(CN(C)C(=O)c2ccc3c(=O)n4c(nc3c2)CCC4)c1OC,-0.4%,28.0%,-13.5%,2.7%,40.6,-16.1%
COc1cc(Nc2nc3ccc(Cl)cc3nc2-n2nc(C)cc2C)cc(OC)c1,1.4%,-4.1%,-6.2%,·,11.4,-15.1%
CCCC(=O)c1cc(-c2nc3ccccc3n2C)n(C)c1,-6.8%,7.6%,-20.7%,22.4µM*,17.3,i
Cc1ccc2c(C)c(C(=O)N3CCN(Cc4ccc5c(c4)OCO5)CC3)oc2c1C,-1.8%,7.9%,-24.0%,11.2µM*,0.0,-29.1%
OC(CNCC(c1ccc(Cl)cc1Cl)c1c[nH]c2ccccc12)c1ccccc1 (stereo unspecified),11.5%,?,?,?,-107.7*,?
CCN1C(=O)N(CC)C(O)(c2ccccc2)C1(O)c1ccccc1 (stereo unspecified),-18.1%,-17.2%,-9.0%,0.6%,-61.9*,·
Cc1ccc(NC(=O)c2cnc3cc(C)ccn3c2=O)c(C)c1,9.9%,56.6%,1.7%,·,61.0,-10.5%
Cc1cccc(CCN=c2c([N+](=O)[O-])nn(-c3ccccc3)n2O)c1,2.4%,-16.6%,·,?,-35.8,·
Cc1ccccc1OC(=O)c1snnc1C,7.0%,-14.1%,-6.3%,·,-1.4,-4.1%
O=C1c2ccccc2C(=O)N1CSc1ncccn1,0.3%,18.5%,-8.1%,10.5%,-18.5,·
N/C(Cc1ccc(Cl)cc1)=N\OC(=O)c1ccc2ccccc2c1,2.0%,-9.9%,-5.0%,31.6µM*,9.5,-12.1%
Cc1ccc[n+](C(C(=S)NCc2ccco2)=C([O-])c2ccccc2Cl)c1,·,0.9%,-2.7%,30.4%,-27.3,16.4%
